Where a name gives a salt, the structure may show the parent alone.
These compounds were tested on thyroid hormone receptor (endogenous TRα and TRβ). Conditions: read-out: Average AC50 (uM) GH3-TRE-Antag, antagonist mode, 1 nM T3, no GH3 cytotoxicity hit.
Design: species or system GH3-TRE-Luc (rat pituitary); GH3-TRE-Luc luciferase reporter, antagonist mode against 1 nM T3, loss of signal, qHTS

| Compound | AC50 |
| --- | --- |
| CC(C)Cc1ccc(C(C)C(=O)O)cc1 (centres unmarked) [Ibuprofen] | > 50 µM |
| CCCN(CC)CC1COC2(CCC(C(C)(C)C)CC2)O1 (centres unmarked) [Spiroxamine] | 66.6 µM |
| CC[C@H](C)C(=O)O[C@H]1C[C@H](O)C=C2C=C[C@H](C)[C@H](CC[C@@H](O)C[C@@H](O)CC(=O)O)[C@H]21 [Pravastatin sodium] | 18.4 µM |
| C[C@]12CC[C@H](O)CC1=CC[C@@H]1[C@@H]2CC[C@]2(C)C(=O)CC[C@@H]12 [Dehydroepiandrosterone] | > 50 µM |
| CC(=O)c1c(C)cc(C(C)(C)C)cc1C [4'-tert-Butyl-2',6'-dimethylacetophenone] | 48.7 µM |
| Cn1cnc2c(F)c(Nc3ccc(Br)cc3Cl)c(C(=O)NOCCO)cc21 [Selumetinib] | 12.5 µM |
| CC/C=C\C/C=C\C/C=C\CCCCCCCC(=O)O [Linolenic acid] | > 50 µM |
| CCCCC[C@H](O)/C=C/[C@H]1[C@H](O)CC(=O)[C@@H]1C/C=C\CCCC(=O)O [Dinoprostone] | 4.68 µM |
| C#C[C@]1(O)CC[C@H]2[C@@H]3CCC4=CC(=O)CC[C@@H]4[C@H]3C(=C)C[C@@]21CC [Etonogestrel] | 19.5 µM |
| Cc1ccc(-n2nc(C(C)(C)C)cc2NC(=O)Nc2ccc(OCCN3CCOCC3)c3ccccc23)cc1 [Doramapimod] | 45.9 µM |
| O=C(c1ccc(O)cc1)c1ccc(O)cc1O [2,4,4'-Trihydroxybenzophenone] | > 90 µM |
| NNc1ccc(C(=O)O)cc1 [4-Hydrazinobenzoic acid hydrochloride] | 84.8 µM |
| Nc1ccc2cc3ccccc3cc2c1 [2-Aminoanthracene] | 3.18 µM |
| CCN(C(=O)c1cc(C)cc(OC[C@H](C)Nc2ccncc2)c1)C(C)C [GW473178E methyl benzene sulphonic acid] | 51.7 µM |
| O=C(OCc1ccccc1)c1ccc(O)cc1 [Benzylparaben] | > 50 µM |
| CC[C@H](C)C(=O)O[C@H]1CCC=C2C=C[C@H](C)[C@H](CC[C@@H]3C[C@@H](O)CC(=O)O3)[C@H]21 [Mevastatin] | 30.9 µM |
| O=C(O)Cc1sc(-c2ccccc2)nc1-c1ccc(Cl)cc1 [Fentiazac] | > 50 µM |
| OCCN1CCNCC1 [1-Piperazineethanol] | 74.1 µM |

| Compound | AC50 |
| --- | --- |
| Cc1cc(OI)c(C(C)C)cc1-c1cc(C(C)C)c(OI)cc1C [Thymol iodide] | 37.3 µM |
| O=C(O)c1ccccc1Nc1cccc(C(F)(F)F)c1 [Flufenamic acid] | 29.6 µM |
| CC[C@@H]1/C=C(\C)C[C@H](C)C[C@H](OC)[C@H]2O[C@@](O)(C(=O)C(=O)N3CCCC[C@H]3C(=O)O[C@H](/C(C)=C/[C@@H]3CC[C@H](Cl)[C@H](OC)C3)[C@H](C)[C@@H](O)CC1=O)[C@H](C)C[C@@H]2OC [Pimecrolimus] | 16 µM |
| CC1=CC[C@H](C(C)C)C=C1 [(R)-alpha-Phellandrene] | 54.5 µM |
| Cc1ccc(Nc2nccc(N(C)c3ccc4c(C)n(C)nc4c3)n2)cc1S(N)(=O)=O [Pazopanib] | 14 µM |
| C/C=C\C/C=C/CCCCCCCCOC(C)=O [(9E,12Z)-9,12-Tetradecadien-1-ol acetate] | 68.2 µM |
| CCOC(=O)n1ccn(C)c1=S [Carbimazole] | > 20 µM |
| Nc1ccc(Oc2ccc(Cl)cc2)cc1 [4-Chloro-4'-aminodiphenyl ether] | 40.7 µM |
| CCCCN(CCCC)C(=O)N(CCCC)CCCC [1,1,3,3-Tetrabutylurea] | 22.2 µM |
| C[C@]12CCC(=O)C=C1[C@@H]1C[C@@H]1[C@H]1[C@@H]3[C@@H]4C[C@@H]4[C@@]4(CCC(=O)O4)[C@@]3(C)CC[C@@H]12 [Drospirenone] | 21.9 µM |
| COc1ccc2c(c1OC)CN1CCc3cc4c(cc3[C@@H]1C2)OCO4 [Canadine] | > 20 µM |
| Clc1cccc(C(c2ccc3[nH]cnc3c2)n2ccnc2)c1 (centres unmarked) [Liarozole hydrochloride] | 38.6 µM |
| Cc1cccc(Oc2ccccc2)c1 [1-Methyl-3-phenoxybenzene] | 82.5 µM |
| CCCCC(CC)COC(=O)/C=C/c1ccc(OC)cc1 (stereo not drawn) [2-Ethylhexyl trans-4-methoxycinnamate] | > 90 µM |
| c1ccc2c(c1)ccc1ncccc12 [Benzo(f)quinoline] | > 90 µM |
| CC(=O)C1(C)CC2=C(CCCC2(C)C)CC1C (centres unmarked) [Isocyclemone E] | 87.5 µM |
| C[C@H]1O[C@@H](O[C@H]2[C@@H](O)C[C@H](O[C@H]3[C@@H](O)C[C@H](O[C@H]4CC[C@@]5(C)[C@H](CC[C@@H]6[C@@H]5C[C@@H](O)[C@]5(C)[C@@H](C7=CC(=O)OC7)CC[C@]65O)C4)O[C@@H]3C)O[C@@H]2C)C[C@H](O)[C@@H]1O [Digoxin] | > 50 µM |
